# In the supplement of paper PMC3334620:
# Whole data set: some 33,000 sequences, median “E-score (-0.5 to 0.5)” near -0.054, cut for the highest 2% near 0.39. The full list was thinned out, with the highest values kept by preference.
# Target: Ylr278c (UniProt Q05854)
# Assay: PBM E-score (8-mer binding enrichment) (E-score (-0.5 to 0.5)); higher = stronger / more preferred TF binding
# Conditions: protein concentration: 200 nM; construct: GST-DNA-binding domain
# Method in brief: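 Each ungapped eight-base word and its reverse complement, pooled, received an E-score from the Universal PBM Analysis Suite. Underlying scans, normalised with masliner, recorded fluorescent anti-GST bound to GST-tagged yeast transcription factors. These were applied at about 100-200 nM to universal all-10-mer Agilent arrays double-stranded by primer extension.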
# UniProt Q05854, sequence (Q05854 whole entry): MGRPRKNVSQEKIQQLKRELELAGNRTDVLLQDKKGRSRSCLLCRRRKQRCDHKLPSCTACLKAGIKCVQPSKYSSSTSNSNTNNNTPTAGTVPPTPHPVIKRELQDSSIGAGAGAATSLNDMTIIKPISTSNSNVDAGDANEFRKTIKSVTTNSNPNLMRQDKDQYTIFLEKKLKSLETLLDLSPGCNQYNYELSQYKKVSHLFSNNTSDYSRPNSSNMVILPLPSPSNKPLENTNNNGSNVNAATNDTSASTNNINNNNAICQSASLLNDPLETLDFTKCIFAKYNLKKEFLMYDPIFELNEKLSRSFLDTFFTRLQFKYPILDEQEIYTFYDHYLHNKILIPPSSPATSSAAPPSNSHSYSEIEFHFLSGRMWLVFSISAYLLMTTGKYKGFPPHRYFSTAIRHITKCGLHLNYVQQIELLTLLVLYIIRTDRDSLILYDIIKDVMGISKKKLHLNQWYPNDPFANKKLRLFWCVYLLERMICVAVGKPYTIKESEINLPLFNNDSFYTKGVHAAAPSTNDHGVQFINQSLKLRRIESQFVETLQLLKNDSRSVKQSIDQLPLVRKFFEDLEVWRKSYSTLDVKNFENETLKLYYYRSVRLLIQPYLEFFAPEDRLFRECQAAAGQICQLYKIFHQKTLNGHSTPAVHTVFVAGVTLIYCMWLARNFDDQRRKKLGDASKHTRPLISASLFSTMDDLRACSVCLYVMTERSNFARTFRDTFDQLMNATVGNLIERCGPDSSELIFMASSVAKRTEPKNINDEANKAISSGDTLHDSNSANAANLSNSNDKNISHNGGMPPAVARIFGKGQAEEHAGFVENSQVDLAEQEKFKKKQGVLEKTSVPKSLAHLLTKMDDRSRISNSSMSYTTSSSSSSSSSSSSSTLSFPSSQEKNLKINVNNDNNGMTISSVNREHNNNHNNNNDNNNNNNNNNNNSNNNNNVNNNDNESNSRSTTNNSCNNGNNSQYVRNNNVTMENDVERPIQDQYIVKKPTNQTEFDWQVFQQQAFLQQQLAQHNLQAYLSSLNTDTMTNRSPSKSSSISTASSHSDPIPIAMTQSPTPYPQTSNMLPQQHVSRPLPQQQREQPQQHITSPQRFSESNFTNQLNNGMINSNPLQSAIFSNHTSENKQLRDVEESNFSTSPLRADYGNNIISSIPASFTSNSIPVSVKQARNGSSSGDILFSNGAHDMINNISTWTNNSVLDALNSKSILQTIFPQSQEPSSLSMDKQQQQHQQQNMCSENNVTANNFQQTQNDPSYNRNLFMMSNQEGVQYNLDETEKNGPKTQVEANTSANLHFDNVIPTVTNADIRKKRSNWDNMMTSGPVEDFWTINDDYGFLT
row,Sequence,PBM E-score
1,ACCCCGGG,0.404
2,ATTCCGTA,0.33
3,GACGGAAA,0.35
4,ATTTCCTG,0.0615
5,GTAAATGA,0.024
6,TCTCGGCA,0.266
7,CCCGCCGA,0.334
8,CAAACTCA,-0.0703
9,GCGGACCC,0.354
10,TACAGTGA,-0.253
11,ATCAAAAA,0.0906
12,GCTTGGCA,-0.34
13,ATATCCGC,0.38
14,GGCCGAAA,0.254
15,GTGGACAA,0.124
16,TTCAGGAA,-0.0794
17,GTGGCCTA,-0.135
18,AACCCGGT,0.304
19,AGCCGTAT,-0.0908
20,CCGGAACC,0.402
21,GTCGGAAA,0.424
22,CGTGAATA,-0.00311

row,Sequence,PBM E-score
1,ACGGACAA,0.355
2,AGTCCGAT,0.458
3,GATCCGTA,0.158
4,CTAGTTCC,0.0969
5,CCCGGATC,0.403
6,TATCCGAA,0.371
7,GGGAGAAC,-0.0233
8,GAAGTTAC,0.0322
9,CCGCGCCC,0.191
10,GTCCCCGA,0.217
11,CCAGACGA,-0.149
12,CCGATCCG,0.424
13,GCCATCGC,-0.0776
14,CTGCGGAC,0.221
15,GCCCCGAC,0.278
16,GGGAATTA,0.143
17,GCATACCC,-0.0377
18,GTTTAGGA,-0.122
19,CCCGGCCA,0.267
20,ATACGATA,-0.118
21,AAACCCCC,-0.0651
22,GAGAAGAC,0.0429

row,Sequence,PBM E-score
1,CATTGAGA,-0.119
2,AGCTAGTA,-0.114
3,AAACCGGA,0.438
4,ATGTCCGC,0.403
5,CGTCCGTA,0.189
6,CCGGGGCG,0.42
7,GGTTCGGA,0.42
8,AAAGTCCG,0.482
9,TCGGAAAA,0.426
10,CGGATTAG,0.299
11,GTCCGGGA,0.38
12,CGACCGGC,0.248
13,TACTCCGA,0.479
14,GCAACACC,0.113
15,TCCGGGAA,0.419
16,CGGAGCCC,0.37
17,CCCGAAAA,0.294
18,GATAGTCA,-0.0752
19,ACGCTCCT,-0.237
20,ATTCCGTC,0.362
21,GAGCGCCC,0.00794
22,AGGATTTC,0.0497

row,Sequence,PBM E-score
1,GCCAGTTA,-0.0644
2,GCCAAACC,0.119
3,TCTCTACA,-0.211
4,AATTCCGC,0.456
5,ATTCTCCC,0.0768
6,GGCTCGGA,0.38
7,AGCTTCCG,0.24
8,AACCGGGC,0.0679
9,CAATCGGG,0.219
10,GTGCTCAA,-0.104
11,ACGGGGGA,0.0207
12,CATCAGTA,-0.233
13,CGGACGCC,0.366
14,AAGTGCCT,-0.328
15,ATCCGGAT,0.452
16,ATCCGGTG,0.408
17,ATGTCCCG,0.319
18,ATTATCCG,0.393
19,ACGGGATA,0.261
20,ATTGGAAC,-0.0837
21,AGGGGTTC,0.0104
22,AGGAGATA,-0.016

row,Sequence,PBM E-score
1,CCGGATAC,0.384
2,AAGGAGTC,-0.127
3,CGTCCGAA,0.352
4,GCTCGTTA,-0.188
5,CAGGGCGC,0.0102
6,ATACCCCG,0.401
7,GGGAACTA,0.11
8,AAGCTCCT,-0.0423
9,GACAGGTA,-0.0451
10,AAGACGTA,-0.154
11,AATTTCCT,0.0327
12,AAAGCTAT,-0.0422
13,TAACCGCA,0.0534
14,AGCCCATG,-0.131
15,ACCTCTCA,0.0413
16,CGGAGCAC,0.391
17,GGCCGGTA,0.261
18,AGGTCCGC,0.333
19,CGGAACAA,0.427
20,ATTTGAGC,-0.102
21,AATATCGG,0.395
